Screening data as filed in PubChem BioAssay.
BAZ2B inh – qHTS Assay for Inhibitors of BAZ2B. AlphaScreen BAZ2B-H3K14Ac peptide displacement. Potency, µM (top dose mostly 114 µM), most hits filed as inhibitors. 360,000 tested, 4.4% active. AID 504333, 2011. Bromodomain adjacent to zinc finger domain protein 2B (Homo sapiens), Q9UIF8; note: nearly all actives have a fitted effect of over 60% in size
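Multi-concentration screen (max 110 uM) measuring displacement of acetylated histone H3 peptide from BAZ2B by AlphaScreen, using 50 nM protein, 50 nM peptide and 10 ug/mL streptavidin donor plus Ni-chelate acceptor beads.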
HP1b binding inh – HTS for Inhibitors of HP1-beta Chromodomain Interactions with Methylated Histone Tails; Chromobox protein homolog 1 (Homo sapiens), P83916; AlphaScreen HP1-beta / biotin-H3K9me3 peptide binding; Potency, µM (doses to about 114 µM), hits mostly inhibitors; 390,000 tested, 0.56% active; note: nearly all actives have a fitted effect of over 70% in size
Target sequence (P83916 whole entry, looked up): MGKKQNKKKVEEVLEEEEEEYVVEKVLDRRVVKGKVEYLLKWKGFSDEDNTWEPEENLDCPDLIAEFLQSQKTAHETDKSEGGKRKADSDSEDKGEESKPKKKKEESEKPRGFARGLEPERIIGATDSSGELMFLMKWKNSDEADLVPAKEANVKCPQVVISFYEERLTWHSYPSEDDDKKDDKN
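HP1-beta protein (50 nM final) preincubated 30 min at room temperature with biotinylated H3(1-18)K9me3 peptide (50 nM) in PBS pH 7.4, 0.01% Tween-20, then compound added for 30 min. AlphaScreen streptavidin donor/nickel chelate acceptor beads (10 ug/mL final), 30 min dark, luminescence read.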
Sfp PPTase inh – qHTS Assay for Inhibitors of Bacillus subtilis Sfp phosphopantetheinyl transferase (PPTase); Potency, µM, usual class: inhibitors; Biochemical Sfp PPTase activity, qHTS; 4'-phosphopantetheinyl transferase ffp (Bacillus subtilis), Q9F4F7; 310,000 tested, 3.5% active; AID 1490, 2009;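 note: the enzyme is Sfp with the accession as filed and its product quenches rhodamine fluorescence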
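Fluorescence-quenching assay: 15 nM Sfp-PPTase preincubated 15 min at room temperature with compound, then 5 uM rhodamine-CoA and 12.5 uM BHQ-2-labelled YbbR peptide added. Fluorescence (ex 525/em 598 nm) read at start and after 30 min; difference gives rate.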
JMJD2A Tudor – qHTS Assay for Inhibitors of JMJD2A-Tudor Domain; Lysine-specific demethylase 4A (Homo sapiens), O75164; AlphaScreen JMJD2A-Tudor / H3K4me3 peptide binding; Potency, µM (top dose mostly 114 µM), actives largely listed as inhibitors; 390,000 tested, 4.4% active; note: nearly all actives have a fitted effect of over 50% in size
G9a inh – qHTS Assay for Inhibitors of Histone Lysine Methyltransferase G9a. Potency, µM (titrated, usually from 102 µM), hits mostly inhibitors. Histone-lysine N-methyltransferase EHMT2 (Homo sapiens), Q96KQ7. 350,000 tested, 8.8% active. G9a H3K9 monomethylation, AlphaScreen, 2 h; note: nearly all actives have a fitted effect of over 75% in size
Target sequence (Q96KQ7 913-1193 limits assumed): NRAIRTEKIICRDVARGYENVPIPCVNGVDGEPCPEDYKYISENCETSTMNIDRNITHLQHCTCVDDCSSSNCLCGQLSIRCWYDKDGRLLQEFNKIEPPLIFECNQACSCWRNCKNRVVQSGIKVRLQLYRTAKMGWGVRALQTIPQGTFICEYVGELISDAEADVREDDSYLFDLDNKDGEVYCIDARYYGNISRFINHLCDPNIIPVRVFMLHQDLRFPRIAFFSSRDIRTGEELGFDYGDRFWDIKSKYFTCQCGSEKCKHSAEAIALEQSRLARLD
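G9a (20 nM) was preincubated 15 min with compound, then reacted 2 h at room temperature with 500 nM biotin-H3K9 peptide and 20 µM SAM. Monomethyl-H3K9 detected by AlphaScreen using anti-H3K9me1 antibody.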
Of the large screens only hits and unclear results are named; the others gave an inactive call. This is a sample that favours compounds with a hit; in the whole collection about 12% have one here. Calls come from the whole dose curve; as a rule, active = well fitted curve in the direction sought with a large enough effect; inconclusive = small, poorly fitted or top-dose-only effect, or another doubt; inactive = no such curve, though single readings can be large; an effect the other way counts as inactive or inconclusive.

CC1CCCC(NC(=O)CSc2nnc(N)s2)C1C (centres undefined)	none
CCCCn1c2c(c(=O)n(C)c1=O)C(CC(=O)OCC(=O)Nc1cccc(C(F)(F)F)c1)C(=O)N2 (centres undefined)	G9a inh 31.6µM
Cc1nnc(SCC(=O)NC(=O)NC(C)(C)C)n1N	HP1b binding inh inconclusive, Sfp PPTase inh inconclusive, JMJD2A Tudor inconclusive, G9a inh inconclusive
COc1cc(/C=N/Nc2ccccn2)cc(OC)c1O	Sfp PPTase inh 35.5µM, G9a inh 28.2µM
CCN(CC)c1nc(N)c2c(N)nc(OC)cc2c1C#N	none (no result: BAZ2B inh, Sfp PPTase inh, G9a inh)
CCNc1nc(NCC)nc(N/N=C/c2cc(OC)c(OC)c(OC)c2)n1	none
CCOc1ccc(NCc2cccn2-c2nnc(N3CCC(C(=O)NCCCN4CCCCC4C)CC3)s2)cc1 (centres undefined)	BAZ2B inh inconclusive, JMJD2A Tudor 39.8µM, G9a inh 50.1µM
O=C(O)CCNC1CCCCC1	none
COCCSc1nnc(NC(=O)c2cc(C(=O)OC)cc([N+](=O)[O-])c2)s1	G9a inh 50.1µM
O=C(O)CCCn1cc(NC(=O)COc2ccccc2[N+](=O)[O-])cn1	none
Cc1ccc(NC(=O)CN2CCCCCC2)cc1Br	BAZ2B inh inconclusive, HP1b binding inh inconclusive, JMJD2A Tudor 3.2µM, G9a inh 22µM
COc1ccc(-n2c(-c3ccccc3)nnc2-c2ccc(Cl)cc2)cc1	none
COc1cc(OC)cc(-c2n[nH]c(=S)n2-c2ccc3c(c2)OCO3)c1	Sfp PPTase inh inconclusive, JMJD2A Tudor 20µM, G9a inh 1.78µM
c1ccc(CCCCN2C(Nc3ccccc3)=NC[C@@H]2Cc2ccccc2)cc1	none (no result: Sfp PPTase inh)
CN1C(=O)/C(=C/C=C2\SCCN2C)SC1=S	G9a inh 8.9µM (no result: HP1b binding inh, JMJD2A Tudor)
CC(C)c1nc(C#N)c(NN)o1	none
O=C(N/N=C/c1ccccc1)C(O)c1ccccc1 (centres undefined)	none
Cc1ccc(C(=O)/C=C/c2cn(CC(O)CN3CCOCC3)c3ccccc23)cc1 (centres undefined)	BAZ2B inh inconclusive
O=C(N/N=C/c1ccccc1O)C(=O)N1CCCCCC1	BAZ2B inh 79µM, JMJD2A Tudor inconclusive
O=C(Nc1nc2ccccc2s1)C1CCN(S(=O)(=O)c2cc([N+](=O)[O-])ccc2Cl)CC1	BAZ2B inh 28µM, JMJD2A Tudor inconclusive, G9a inh inconclusive
O=C(CCC1CCCN(C(=O)CC2=CCCCC2)C1)N1CCN(c2ccccn2)CC1 (centres undefined)	JMJD2A Tudor 14.1µM
O=C1CN(S(=O)(=O)c2ccc(Br)cc2)c2ccccc2N1	none
Cc1occc1C(=O)Nc1ccc(S(N)(=O)=O)cc1	HP1b binding inh inconclusive, JMJD2A Tudor 22.4µM (no result: G9a inh)
Cc1occc1C(=O)N/N=C/C=C\c1ccccc1[N+](=O)[O-]	BAZ2B inh inconclusive, JMJD2A Tudor 89.1µM, G9a inh inconclusive
COCCCn1cnc2c(c1=O)c1nc3ccccc3nc1n2-c1ccc(C)cc1	none
COCCNc1nnc(SCC(=O)Nc2sc3c(c2C(=O)c2ccccc2)CCCC3)s1	BAZ2B inh inconclusive, HP1b binding inh inconclusive, Sfp PPTase inh inconclusive, JMJD2A Tudor inconclusive, G9a inh 45µM
CNC(=O)c1cccc(NC(=O)C(C)c2ccc3cc(OC)ccc3c2)c1 (centres undefined)	none
Cc1cc(C(=O)N(C)CC(=O)Nc2cccc(F)c2)no1	none (no result: Sfp PPTase inh)
OC(C#CCN1CCCC1)(c1ccccc1)c1ccccc1	none
C=CC[C@@H]1Cc2c(Br)ccc(Br)c2[C@@H](CC=C)N1	none
COc1ccc2c(c1)C=C([C@@H]1C[C@H]3CN(c4ccccc4)C(=O)[C@]34CCCN14)CO2	JMJD2A Tudor inconclusive, G9a inh 56.2µM
CCN(CC)CCNC(=O)C1(O)c2cc(Br)ccc2NC(=O)N1c1ccc(Cl)cc1 (centres undefined)	none
O=C(Nc1ccc(O)c(C(=O)O)c1)Oc1ccccc1	Sfp PPTase inh inconclusive, G9a inh 50µM
Cc1cc(/C=C2/NC(=O)NC2=O)c(C)n1-c1ccc(N2CCOCC2)cc1	BAZ2B inh inconclusive, HP1b binding inh inconclusive, JMJD2A Tudor inconclusive, G9a inh 45µM
CC(=O)Nc1sc2c(c1CN1CCCC1)CCCC2	G9a inh inconclusive
O=C(N/N=C\c1c(F)c(F)c(F)c(F)c1F)c1ccc(-c2ccccc2)cc1	none
O=C(NN=C1c2ccccc2-c2ccccc21)c1ccccn1	BAZ2B inh 50µM, Sfp PPTase inh inconclusive, JMJD2A Tudor inconclusive
CC(NC(=O)C1CCN(C(=O)N2CCOc3ccc(Cl)cc32)CC1)c1ccccc1 (centres undefined)	JMJD2A Tudor inconclusive, G9a inh inconclusive (no result: Sfp PPTase inh)
CC(=O)N1CCN(S(=O)(=O)c2ccc(S(=O)(=O)NC3CCCCC3)cc2)CC1	G9a inh 50µM
CCCS(=O)(=O)c1nc(S(=O)(=O)c2ccc(C)cc2)c(N2CC(C)OC(C)C2)s1 (centres undefined)	G9a inh 50µM
CCOCCCNC(=S)N(CCN(C)C)Cc1cc2cc3c(cc2[nH]c1=O)OCCO3	G9a inh 50.1µM
CCCn1c(N)c(N(CCOC)C(=O)c2ccc(N(C)S(=O)(=O)c3ccc(C)cc3)cc2)c(=O)[nH]c1=O	BAZ2B inh inconclusive, G9a inh 1µM (no result: Sfp PPTase inh)
CCOC(=O)C1=C(C)N=c2s/c(=C\c3cccn3C)c(=O)n2C1c1cccc(OC)c1OC (centres undefined)	BAZ2B inh inconclusive, Sfp PPTase inh 15.8µM, JMJD2A Tudor inconclusive, G9a inh inconclusive
Cc1ccc(NC(=O)CN2C(=O)C(=O)N(C3CCCC3)C2=O)cc1Cl	none (no result: Sfp PPTase inh)
CCN(Cc1nc(-c2ccccc2)no1)C(=O)c1ccoc1C	none
Cc1ccc(CNC(=O)c2ccc3c(c2)NC(=O)C(CS(=O)(=O)Cc2cccc(C)c2)N3)cc1 (centres undefined)	G9a inh 14µM (no result: Sfp PPTase inh)
CCCCc1ccc(-n2c(Cc3cccs3)n[nH]c2=S)cc1	BAZ2B inh inconclusive, JMJD2A Tudor inconclusive, G9a inh 1.8µM
CCN1CCc2c(sc(NC(=S)NC(=O)c3ccc(Cl)cc3)c2C(N)=O)C1	Sfp PPTase inh 16µM, JMJD2A Tudor inconclusive, G9a inh 32µM
Cc1ccc2nc(N3CCN(c4ccccc4)CC3)c(C=O)c(=O)n2c1	JMJD2A Tudor inconclusive
COc1ccc(CCN2CC(C#N)=C3c4cc(OC)c(OC)cc4CCN3C2)cc1OC	BAZ2B inh inconclusive, JMJD2A Tudor inconclusive, G9a inh inconclusive
CN(C)CCCN(C(=O)c1ccc(Br)s1)c1nc2cc3c(cc2s1)OCCO3	G9a inh inconclusive (no result: Sfp PPTase inh)
CSC(=S)NN=C(C)c1cccc(C)n1	JMJD2A Tudor 5.01µM (no result: BAZ2B inh, Sfp PPTase inh, G9a inh)
Cc1ccc(NC(=O)Cc2nc(CCl)cs2)cc1	JMJD2A Tudor inconclusive, G9a inh 8.9µM
CCOC(=O)C1(Cc2ccccc2)CCN(Cc2cccc(OC)c2O)CC1	BAZ2B inh inconclusive, G9a inh inconclusive
S=c1[nH]nc(-c2ccncc2)n1Cc1ccco1	Sfp PPTase inh 14.1µM, JMJD2A Tudor 7.94µM, G9a inh 1µM
COc1cc(CN2CCCCC2C(=O)Nc2ccc(Oc3ccccc3)nc2)ccc1O (centres undefined)	G9a inh 5.62µM
O=C(Cc1ccccc1)Nc1ccc(N2CCOCC2)cc1	none
N#CC(C#N)C(c1ccsc1)c1c(-c2ccccc2)[nH][nH]c1=O (centres undefined)	none
